Test in all cases: DAPPL (digital affinity profiling via proximity ligation, sequencing); 10 mM Tris-HCl pH 7.5, 50 mM NaCl, 1 mM DTT, 4% glycerol, room temperature, 30 min; GST-TFs on glutathione beads, 16-mer random dsDNA library, 0.1% formaldehyde crosslink after washing; high values mean tight binding
Common to all, as to details: protein: recombinant; tags: N-terminal GST; dsDNA, one strand shown

One test has as its target T1, FLI1 (Homo sapiens, UniProt Q01543 1-452).
T1 sequence: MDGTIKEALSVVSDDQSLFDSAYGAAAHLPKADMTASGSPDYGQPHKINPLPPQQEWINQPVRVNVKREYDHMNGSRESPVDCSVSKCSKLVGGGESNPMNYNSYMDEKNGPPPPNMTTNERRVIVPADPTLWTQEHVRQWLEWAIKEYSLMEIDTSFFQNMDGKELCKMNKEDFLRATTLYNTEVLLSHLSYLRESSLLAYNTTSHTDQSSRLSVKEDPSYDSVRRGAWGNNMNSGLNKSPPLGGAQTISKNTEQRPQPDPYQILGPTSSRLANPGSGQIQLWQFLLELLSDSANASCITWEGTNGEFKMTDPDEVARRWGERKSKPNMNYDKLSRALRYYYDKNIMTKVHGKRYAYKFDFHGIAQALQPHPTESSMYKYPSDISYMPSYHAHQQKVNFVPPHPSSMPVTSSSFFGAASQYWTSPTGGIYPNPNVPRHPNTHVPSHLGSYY
The essentials: (§1)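 Each value of binding signal is a hexamer's read frequency for a factor divided by the same hexamer's frequency in the tag-only sample. Barcoded, bead-captured GST fusions of human transcription factors made in yeast were pooled with that sample and incubated with 200 nmole of a random double-stranded 16-mer DNA library in Tris/NaCl/DTT/glycerol buffer at room temperature for 30 min. Washing, 0.1% formaldehyde crosslinking, proximity ligation, PCR and Illumina NextSeq500 sequencing followed.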

Another test deals with T2, ELK1 (Homo sapiens, UniProt P19419 1-428).
T2 sequence: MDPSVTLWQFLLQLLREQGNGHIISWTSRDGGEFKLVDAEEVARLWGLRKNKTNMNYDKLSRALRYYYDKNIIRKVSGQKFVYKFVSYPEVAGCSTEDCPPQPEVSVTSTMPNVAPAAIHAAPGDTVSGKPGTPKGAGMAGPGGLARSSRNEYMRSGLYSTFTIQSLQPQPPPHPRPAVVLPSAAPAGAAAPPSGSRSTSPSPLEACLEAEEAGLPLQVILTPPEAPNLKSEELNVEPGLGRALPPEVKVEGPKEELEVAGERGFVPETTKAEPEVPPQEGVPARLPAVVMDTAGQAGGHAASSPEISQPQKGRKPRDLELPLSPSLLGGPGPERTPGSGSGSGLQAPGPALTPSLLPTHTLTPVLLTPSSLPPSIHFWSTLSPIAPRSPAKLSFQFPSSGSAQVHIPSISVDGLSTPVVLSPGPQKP
An outline of the steps:
as §1

The target of another test is T3, GABPA (Homo sapiens, UniProt Q06546 1-454).
T3 sequence: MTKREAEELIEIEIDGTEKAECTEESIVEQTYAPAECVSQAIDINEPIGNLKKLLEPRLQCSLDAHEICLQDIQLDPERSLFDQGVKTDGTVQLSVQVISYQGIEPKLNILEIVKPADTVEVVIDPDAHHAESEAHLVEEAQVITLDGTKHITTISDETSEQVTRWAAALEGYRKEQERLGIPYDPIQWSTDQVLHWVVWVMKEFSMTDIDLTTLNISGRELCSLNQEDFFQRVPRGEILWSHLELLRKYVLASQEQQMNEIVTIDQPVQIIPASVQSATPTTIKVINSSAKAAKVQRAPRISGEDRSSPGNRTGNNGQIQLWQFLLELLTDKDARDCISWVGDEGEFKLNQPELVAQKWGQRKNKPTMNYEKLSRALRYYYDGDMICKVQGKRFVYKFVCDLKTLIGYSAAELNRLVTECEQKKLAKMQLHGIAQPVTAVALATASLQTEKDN
An outline of the steps:
as §1

The next test addresses T4, ERG (Homo sapiens, UniProt P11308 1-479).
T4 sequence: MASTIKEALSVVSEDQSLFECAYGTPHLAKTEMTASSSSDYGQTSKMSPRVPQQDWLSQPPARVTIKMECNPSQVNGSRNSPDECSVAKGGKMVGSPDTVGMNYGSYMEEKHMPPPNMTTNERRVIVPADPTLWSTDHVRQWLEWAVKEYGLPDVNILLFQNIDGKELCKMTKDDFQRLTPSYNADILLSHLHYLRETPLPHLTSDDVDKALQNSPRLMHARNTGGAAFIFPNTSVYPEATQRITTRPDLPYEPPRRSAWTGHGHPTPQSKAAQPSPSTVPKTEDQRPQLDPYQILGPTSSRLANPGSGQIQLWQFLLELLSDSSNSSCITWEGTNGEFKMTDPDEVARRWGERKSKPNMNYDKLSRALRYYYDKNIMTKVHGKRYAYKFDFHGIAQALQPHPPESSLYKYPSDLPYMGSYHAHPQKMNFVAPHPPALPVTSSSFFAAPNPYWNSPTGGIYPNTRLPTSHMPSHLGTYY
An outline of the steps:
as §1

The target in the next test is ELF1 (Homo sapiens, UniProt P32519 1-619). An outline of the steps: as §1
The next test has as its target T5, EHF (Homo sapiens, UniProt Q9NZC4 1-300).
T5 sequence: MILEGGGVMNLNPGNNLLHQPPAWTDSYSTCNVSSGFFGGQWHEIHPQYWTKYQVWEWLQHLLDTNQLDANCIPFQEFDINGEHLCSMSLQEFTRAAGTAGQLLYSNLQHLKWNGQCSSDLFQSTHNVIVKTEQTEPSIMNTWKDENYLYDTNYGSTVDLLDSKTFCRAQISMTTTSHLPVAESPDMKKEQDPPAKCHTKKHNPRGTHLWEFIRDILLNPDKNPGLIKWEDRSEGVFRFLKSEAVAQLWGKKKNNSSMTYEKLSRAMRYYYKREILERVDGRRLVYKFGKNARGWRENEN
An outline of the steps:
as §1

A further test concerns the target SPI1 (Homo sapiens, UniProt P17947 1-270). The essentials: as §1
The target of another test is SPIB (Homo sapiens, UniProt Q01892 1-262). An outline of the steps:
as §1

The next test deals with T6, ELK3 (Homo sapiens, UniProt P41970 1-407).
T6 sequence: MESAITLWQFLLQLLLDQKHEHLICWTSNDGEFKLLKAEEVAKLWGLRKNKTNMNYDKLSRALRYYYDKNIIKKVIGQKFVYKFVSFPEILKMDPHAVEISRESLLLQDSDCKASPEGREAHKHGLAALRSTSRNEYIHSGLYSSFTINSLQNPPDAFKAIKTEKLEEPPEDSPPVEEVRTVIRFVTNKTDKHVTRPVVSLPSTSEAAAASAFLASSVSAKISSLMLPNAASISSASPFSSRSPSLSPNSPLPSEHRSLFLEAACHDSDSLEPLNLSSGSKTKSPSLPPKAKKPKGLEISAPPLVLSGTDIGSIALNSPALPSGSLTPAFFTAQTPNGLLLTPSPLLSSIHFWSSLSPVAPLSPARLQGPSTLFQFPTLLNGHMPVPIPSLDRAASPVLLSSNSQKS
The essentials: as §1

The next test has as its target T7, FEV (Homo sapiens, UniProt Q99581 1-238).
T7 sequence: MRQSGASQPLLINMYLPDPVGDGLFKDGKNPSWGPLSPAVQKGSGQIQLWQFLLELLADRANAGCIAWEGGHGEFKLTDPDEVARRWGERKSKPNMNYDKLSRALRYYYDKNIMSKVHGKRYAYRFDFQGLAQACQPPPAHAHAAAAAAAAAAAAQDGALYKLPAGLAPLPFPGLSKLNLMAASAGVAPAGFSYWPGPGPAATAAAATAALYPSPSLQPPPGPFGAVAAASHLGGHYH
An outline of the steps:
as §1

The target in a further test is ETV5 (Homo sapiens, UniProt P41161 1-510). An outline of the steps:
as §1

The target in another test is T8, SPIC (Homo sapiens, UniProt Q8N5J4 1-248).
T8 sequence: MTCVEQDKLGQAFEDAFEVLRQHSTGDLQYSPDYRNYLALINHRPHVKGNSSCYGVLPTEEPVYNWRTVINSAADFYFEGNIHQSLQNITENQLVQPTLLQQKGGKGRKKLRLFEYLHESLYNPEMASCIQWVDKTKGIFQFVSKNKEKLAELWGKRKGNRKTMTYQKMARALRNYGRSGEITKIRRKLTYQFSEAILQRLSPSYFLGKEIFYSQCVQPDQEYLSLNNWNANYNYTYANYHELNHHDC
The essentials: as §1

The target of another test is ELF4 (Homo sapiens, UniProt Q99607 1-663). An outline of the steps: as §1
The target in the next test is T9, ELK4 (Homo sapiens, UniProt P28324-2 1-405).
T9 sequence: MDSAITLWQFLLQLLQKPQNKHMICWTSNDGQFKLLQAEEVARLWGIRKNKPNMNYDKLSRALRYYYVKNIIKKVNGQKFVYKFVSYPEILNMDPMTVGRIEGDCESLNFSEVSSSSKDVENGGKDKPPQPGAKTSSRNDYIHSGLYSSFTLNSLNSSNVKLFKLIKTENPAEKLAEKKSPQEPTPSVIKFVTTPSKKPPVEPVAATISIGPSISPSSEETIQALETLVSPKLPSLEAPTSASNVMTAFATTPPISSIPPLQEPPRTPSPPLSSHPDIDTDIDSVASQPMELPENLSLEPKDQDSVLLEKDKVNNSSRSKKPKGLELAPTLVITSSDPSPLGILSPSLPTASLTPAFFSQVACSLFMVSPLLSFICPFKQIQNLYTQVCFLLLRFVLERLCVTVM
An outline of the steps: as §1

The target of another test is T10, ETV2 (Homo sapiens, UniProt O00321 1-342).
T10 sequence: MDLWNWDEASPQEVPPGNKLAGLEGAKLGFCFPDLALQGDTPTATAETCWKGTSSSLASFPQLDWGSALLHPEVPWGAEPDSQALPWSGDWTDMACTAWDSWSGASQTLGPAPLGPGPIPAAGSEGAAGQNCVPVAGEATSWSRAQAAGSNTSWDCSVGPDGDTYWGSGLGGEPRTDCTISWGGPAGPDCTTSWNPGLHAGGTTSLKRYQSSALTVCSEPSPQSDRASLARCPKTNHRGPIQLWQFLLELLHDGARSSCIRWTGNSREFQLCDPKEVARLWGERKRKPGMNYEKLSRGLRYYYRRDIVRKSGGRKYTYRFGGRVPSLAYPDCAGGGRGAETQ
The essentials:
as §1

The next test deals with T11, ELF3 (Homo sapiens, UniProt P78545 1-371).
T11 sequence: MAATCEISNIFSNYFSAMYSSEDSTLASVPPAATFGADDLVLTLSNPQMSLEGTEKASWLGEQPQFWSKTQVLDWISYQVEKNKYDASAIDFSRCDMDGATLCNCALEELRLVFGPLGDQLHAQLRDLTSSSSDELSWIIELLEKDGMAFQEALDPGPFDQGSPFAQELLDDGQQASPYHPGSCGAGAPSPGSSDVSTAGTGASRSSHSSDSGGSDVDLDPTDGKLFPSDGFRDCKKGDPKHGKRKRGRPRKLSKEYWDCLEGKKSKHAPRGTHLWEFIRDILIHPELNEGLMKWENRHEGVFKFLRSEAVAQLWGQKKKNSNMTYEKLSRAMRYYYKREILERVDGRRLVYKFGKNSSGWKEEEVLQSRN
An outline of the steps: as §1

The target in the next test is ETV1 (Homo sapiens, UniProt P50549 1-477). The essentials: as §1
In the next test the target is CRX (Homo sapiens, UniProt O43186 1-299). An outline of the steps:
as §1

Chain of ELF4 (Q99607 whole entry): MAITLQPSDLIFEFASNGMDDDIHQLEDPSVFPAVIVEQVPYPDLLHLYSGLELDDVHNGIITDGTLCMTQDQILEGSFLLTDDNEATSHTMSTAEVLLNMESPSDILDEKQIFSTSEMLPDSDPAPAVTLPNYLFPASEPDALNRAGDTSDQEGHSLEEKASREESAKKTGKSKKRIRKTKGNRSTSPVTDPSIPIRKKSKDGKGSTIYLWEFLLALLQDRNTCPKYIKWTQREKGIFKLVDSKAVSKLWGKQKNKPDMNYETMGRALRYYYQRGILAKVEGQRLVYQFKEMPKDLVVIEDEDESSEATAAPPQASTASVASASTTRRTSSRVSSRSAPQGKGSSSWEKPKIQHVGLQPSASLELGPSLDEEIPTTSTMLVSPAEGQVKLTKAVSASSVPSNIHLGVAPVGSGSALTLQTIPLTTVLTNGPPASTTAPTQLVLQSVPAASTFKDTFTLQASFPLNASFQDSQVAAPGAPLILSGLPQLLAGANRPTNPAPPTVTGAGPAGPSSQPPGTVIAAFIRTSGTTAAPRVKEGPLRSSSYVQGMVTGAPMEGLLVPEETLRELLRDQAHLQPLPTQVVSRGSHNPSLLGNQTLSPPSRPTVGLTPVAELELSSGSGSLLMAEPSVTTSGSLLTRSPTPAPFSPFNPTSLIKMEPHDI
Chain of ETV5 (P41161 whole entry): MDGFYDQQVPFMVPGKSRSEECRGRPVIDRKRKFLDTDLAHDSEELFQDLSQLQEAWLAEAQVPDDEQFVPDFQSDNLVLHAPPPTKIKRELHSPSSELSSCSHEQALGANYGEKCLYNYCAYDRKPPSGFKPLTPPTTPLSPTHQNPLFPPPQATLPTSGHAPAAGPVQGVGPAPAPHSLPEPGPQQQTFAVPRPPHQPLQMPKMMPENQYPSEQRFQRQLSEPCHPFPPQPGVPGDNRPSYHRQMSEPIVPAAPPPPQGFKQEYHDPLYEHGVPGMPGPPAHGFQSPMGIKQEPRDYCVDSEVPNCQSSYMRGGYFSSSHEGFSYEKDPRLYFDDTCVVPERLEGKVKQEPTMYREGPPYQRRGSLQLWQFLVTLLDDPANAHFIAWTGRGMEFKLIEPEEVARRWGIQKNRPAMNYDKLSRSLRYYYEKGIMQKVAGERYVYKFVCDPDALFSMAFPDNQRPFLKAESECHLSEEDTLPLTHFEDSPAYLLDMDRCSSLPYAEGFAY
Chain of ELF1 (P32519 whole entry): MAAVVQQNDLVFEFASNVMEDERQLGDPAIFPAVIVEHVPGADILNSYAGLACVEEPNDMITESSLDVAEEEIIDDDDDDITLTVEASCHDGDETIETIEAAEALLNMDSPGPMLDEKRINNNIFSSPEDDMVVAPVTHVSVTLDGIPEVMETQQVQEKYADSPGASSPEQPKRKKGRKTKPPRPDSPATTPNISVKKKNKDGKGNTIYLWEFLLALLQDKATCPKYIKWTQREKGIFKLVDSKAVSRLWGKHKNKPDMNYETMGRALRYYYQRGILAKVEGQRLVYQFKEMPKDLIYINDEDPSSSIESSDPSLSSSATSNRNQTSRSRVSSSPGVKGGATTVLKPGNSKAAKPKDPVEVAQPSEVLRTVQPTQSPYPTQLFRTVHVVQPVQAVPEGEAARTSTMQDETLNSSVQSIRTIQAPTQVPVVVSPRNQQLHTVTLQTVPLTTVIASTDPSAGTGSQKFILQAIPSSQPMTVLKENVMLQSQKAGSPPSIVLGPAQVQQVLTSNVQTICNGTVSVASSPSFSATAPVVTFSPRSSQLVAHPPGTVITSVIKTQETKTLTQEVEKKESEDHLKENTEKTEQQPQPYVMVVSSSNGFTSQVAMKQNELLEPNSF
Chain of SPIB (Q01892 whole entry): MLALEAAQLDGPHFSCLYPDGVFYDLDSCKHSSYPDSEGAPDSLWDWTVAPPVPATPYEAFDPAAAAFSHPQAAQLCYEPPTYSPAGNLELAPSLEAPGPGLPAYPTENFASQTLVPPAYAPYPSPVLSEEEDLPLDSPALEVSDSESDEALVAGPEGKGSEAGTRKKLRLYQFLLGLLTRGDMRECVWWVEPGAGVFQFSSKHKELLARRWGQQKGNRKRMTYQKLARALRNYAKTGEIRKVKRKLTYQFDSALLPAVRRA
Chain of ETV1 (P50549 whole entry): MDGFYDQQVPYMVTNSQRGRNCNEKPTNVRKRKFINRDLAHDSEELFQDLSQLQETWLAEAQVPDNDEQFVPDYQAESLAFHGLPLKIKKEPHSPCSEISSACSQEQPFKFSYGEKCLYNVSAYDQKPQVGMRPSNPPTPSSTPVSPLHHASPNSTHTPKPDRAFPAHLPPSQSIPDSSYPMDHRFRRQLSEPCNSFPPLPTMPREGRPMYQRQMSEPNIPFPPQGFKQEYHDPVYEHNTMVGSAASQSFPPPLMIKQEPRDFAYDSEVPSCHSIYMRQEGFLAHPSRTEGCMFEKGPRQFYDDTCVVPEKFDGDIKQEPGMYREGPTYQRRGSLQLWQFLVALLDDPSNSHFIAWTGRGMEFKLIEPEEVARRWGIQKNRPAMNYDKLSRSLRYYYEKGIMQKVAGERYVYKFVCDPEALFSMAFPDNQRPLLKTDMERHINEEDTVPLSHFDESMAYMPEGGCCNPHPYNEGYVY
Chain of CRX (O43186 whole entry): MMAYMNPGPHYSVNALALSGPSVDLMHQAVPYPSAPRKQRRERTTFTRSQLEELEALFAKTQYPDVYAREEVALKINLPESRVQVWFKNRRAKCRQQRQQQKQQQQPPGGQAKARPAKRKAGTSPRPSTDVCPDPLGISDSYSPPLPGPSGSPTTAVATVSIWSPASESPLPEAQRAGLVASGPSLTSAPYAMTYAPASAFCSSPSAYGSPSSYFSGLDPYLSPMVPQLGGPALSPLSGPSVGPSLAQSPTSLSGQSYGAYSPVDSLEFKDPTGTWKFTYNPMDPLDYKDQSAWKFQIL

As to CGTTAC, the binding signal with FLI1 is 1.17 fold enrichment (6-mer frequency, TF over GST control); with ELK1, 1.09 fold enrichment (6-mer frequency, TF over GST control); with GABPA, 1.08 fold enrichment (6-mer frequency, TF over GST control); with ERG, 1.11 fold enrichment (6-mer frequency, TF over GST control); in the test with ELF1, 1.12 fold enrichment (6-mer frequency, TF over GST control); with EHF it was 1.14 fold enrichment (6-mer frequency, TF over GST control). Further, the binding signal with SPI1 was 1.27 fold enrichment (6-mer frequency, TF over GST control); in the test with SPIB, 1.11 fold enrichment (6-mer frequency, TF over GST control); in the test with ELK3 it was 1.21 fold enrichment (6-mer frequency, TF over GST control); with FEV it was 1.13 fold enrichment (6-mer frequency, TF over GST control); in the test with ETV5, 1.08 fold enrichment (6-mer frequency, TF over GST control); with SPIC, 1.05 fold enrichment (6-mer frequency, TF over GST control). The binding signal with ELF4 was 1.07 fold enrichment (6-mer frequency, TF over GST control); with ELK4 it was 1.02 fold enrichment (6-mer frequency, TF over GST control); with ETV2, 1.02 fold enrichment (6-mer frequency, TF over GST control); in the test with ELF3, 1.04 fold enrichment (6-mer frequency, TF over GST control); with ETV1, 1.17 fold enrichment (6-mer frequency, TF over GST control).
Turning to GATATC, the binding signal in the test with FLI1 was 1.55 fold enrichment (6-mer frequency, TF over GST control); with ELK1, 1.6 fold enrichment (6-mer frequency, TF over GST control); with GABPA it was 1.37 fold enrichment (6-mer frequency, TF over GST control); in the test with ERG it was 1.9 fold enrichment (6-mer frequency, TF over GST control); with ELF1 it was 1.46 fold enrichment (6-mer frequency, TF over GST control); in the test with EHF, 1.44 fold enrichment (6-mer frequency, TF over GST control). Also, the binding signal with SPI1 is 1.4 fold enrichment (6-mer frequency, TF over GST control); in the test with SPIB it was 1.58 fold enrichment (6-mer frequency, TF over GST control); with ELK3, 1.51 fold enrichment (6-mer frequency, TF over GST control); with FEV it was 4.01 fold enrichment (6-mer frequency, TF over GST control); with ETV5 it was 1.6 fold enrichment (6-mer frequency, TF over GST control); in the test with SPIC, 1.41 fold enrichment (6-mer frequency, TF over GST control). Moreover, the binding signal with ELF4 is 1.34 fold enrichment (6-mer frequency, TF over GST control); in the test with ELK4 it was 1.49 fold enrichment (6-mer frequency, TF over GST control); in the test with ETV2, 1.51 fold enrichment (6-mer frequency, TF over GST control); in the test with ELF3, 1.59 fold enrichment (6-mer frequency, TF over GST control); with CRX, 1.02 fold enrichment (6-mer frequency, TF over GST control); with ETV1 it was 1.51 fold enrichment (6-mer frequency, TF over GST control).

The values above are taken from paper PMC7862700, “An all-to-all approach to the identification of sequence-specific readers for epigenetic DNA modifications on cytosine”.
